# Source: PubChem BioAssay (National Center for Advancing Translational Sciences (NCATS))
# D1 agonist = agonists of human D1 dopamine receptor; activation, % at 2 µM; HEK293 T-REx D1 cells, calcium flux, agonist mode; 1% of 360,000 active; P21728; also: 0% is about no effect
#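 Tetracycline-induced HEK293 TREx D1 cells, force-coupled to calcium signalling, were dye-loaded with a no-wash calcium kit. Compound was pin-added after a 10 s baseline. Fluorescence was read kinetically at 1 cycle/s for 180 s, with calcium rises flagged as agonism.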
# TRHR PAM = TRH receptor (human) allosteric enhancement; P34981; TRHR cells, fluo-8 calcium fluorescence, EC20 TRH enhancement; enhancement, % at 2 µM; 0.66% of 360,000 active; in the data active = enhancement above about 30%; also: 0% is about no effect
# Target sequence (P34981 whole entry, looked up): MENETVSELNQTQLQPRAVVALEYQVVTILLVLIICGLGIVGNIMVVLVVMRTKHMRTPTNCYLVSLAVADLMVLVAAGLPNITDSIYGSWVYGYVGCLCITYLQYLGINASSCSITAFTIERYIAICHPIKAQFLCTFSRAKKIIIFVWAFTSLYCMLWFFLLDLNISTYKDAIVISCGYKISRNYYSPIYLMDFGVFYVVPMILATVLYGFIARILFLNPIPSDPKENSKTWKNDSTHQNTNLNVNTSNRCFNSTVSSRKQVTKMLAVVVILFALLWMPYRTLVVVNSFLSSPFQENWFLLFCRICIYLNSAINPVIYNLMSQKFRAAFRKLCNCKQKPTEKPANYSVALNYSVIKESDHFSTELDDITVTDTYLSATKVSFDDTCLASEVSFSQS
#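 TRHR-expressing cells loaded with fluo-8 calcium dye were read kinetically (ex 480/em 530) during compound addition, then stimulated with an EC20 of TRH (10 nM final). Enhancement of the Gq-mediated intracellular calcium response was scored.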
# D1 antag = human D1 dopamine receptor antagonism; HEK293 TREx D1 cells, calcium flux, dopamine EC80; hits give low values; AID 504652; 3.2% of 360,000 active; activity change, negative = inhibition, % at 10 µM; P21728; in the data active = activity change below about -30%; also: % is scaled to controls: 0 for no effect and ±100 for the full control effect
#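 Cells carrying a force-coupled, tetracycline-inducible human D1 receptor report calcium flux. Each well gets a 10 s baseline, compound with 180 s monitoring, then an EC80 dopamine stimulus with a second 180 s kinetic read.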
# D1 PAM = human D1 dopamine receptor positive modulation; P21728; HEK293 TREx D1 cells, calcium flux, dopamine EC20 potentiation; potentiation, % at 10 µM; 0.036% of 360,000 active; AID 504651; in the data active = potentiation above about 30%; also: 0% is about no effect
# TRHR ag = activates the human TRH receptor. P34981. TRHR cells, calcium flux fluo-8, FDSS agonist mode. activation, % at 2 µM. 0.18% of 360,000 active; also: 0% is about no effect
#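 In this calcium-flux screen, cells bearing human TRHR are dye-loaded with fluo-8, baselined for 10 cycles, then exposed to library compounds; positive kinetic calcium responses during the agonist phase mark hits, with TRH as control.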
# Active calls of the source: *; . = no result shown; ! = not active in a repeat. A selection: hits, their analogues and other compounds. The true share with any hit is near 4.6%. Rule as the data show it, unless noted: active = activation above about 30%; inactive = the rest.
SMILES,D1 agonist,TRHR PAM,D1 antag,D1 PAM,TRHR ag
CCOC(=O)c1oc2ccc(S(=O)(=O)n3nc(-c4ccccc4)cc3N)cc2c1C,2,-2,-34*,-3,0
O=C(NC(=S)NNC(=O)c1ccco1)c1ccc(Br)cc1,47*,-5,5,-3,1
S=C(NCc1ccco1)Nc1ccccc1,2,14,8,-4,0
CC1OC(Nc2ccc(N=Nc3ccccc3)cc2)C(O)C(O)C1O (configuration not stated),31*,-4,-10,-5,1
CC(=O)c1c(C)[nH]c(C(=O)Nc2ccc(Cl)cc2F)c1C,8,1,-4,-16,-1
CCOC(=O)c1ccc(N=c2sc(C(=O)OC)cc(=O)n2CCCN2CCOCC2)cc1,4,0,-40*!,-9,0
CCCCN(C)C1=CC2=CC(=C(C#N)C#N)CCC2CC1 (configuration not stated),490*,-9,-85*,1,261*
Cc1ccc(-c2cn3c(=O)cc(C)[nH]c3n2)cc1,1,0,-40*,-1,0
CCOC(=O)C1(CCOc2ccccc2)CCN(Cc2ccc3c(c2)OCCO3)CC1,3,8,-43*,-2,0
CCOC(=O)c1ccc(NC(=O)COc2ccc(S(=O)(=O)NC(C)CC)cc2)cc1 (configuration not stated),17,4,-38*,-2,0
COc1ccc(/C=C/C(=O)Nc2nc3n(n2)C(c2ccc(F)cc2)C=C(c2ccccc2)N3)cc1 (configuration not stated),4,0,13,0,0
CC(=O)c1ccc(NC(=O)Nc2ccc([N+](=O)[O-])cc2)cc1,21,-1,-36*,-3,2
CC(=O)c1c(C)[nH]c(C(=O)COC(=O)c2nccnc2N)c1C,8,9,2,.,0
CCCCN(C)S(=O)(=O)c1ccc(C(=O)N(CCN(C)C)c2nc3ccc(C)cc3s2)cc1,2,-4,-39*,-9,0
CN1CCN(c2ccc(CNS(=O)(=O)c3ccccc3)cc2)CC1,4,6,-35*,-2,0
Cc1cccc(C(=O)NCC(c2ccc3c(c2)OCO3)N2CCOCC2)c1 (configuration not stated),1,-4,6,-1,0
Cc1ccc([N+](=O)[O-])cc1NC(=S)NCCc1ccccc1,23,-5,-36*,-4,0
CC(C)(C)OC(=O)C(C)(C)Sc1nnc(N)s1,0,2,21,-2,1
Cc1cc(C)c(C(=O)CSc2n[nH]c(=O)n2C2CC2)cc1C,11,0,-37*,-9,-1
O=C(Nc1ccccc1)Nc1cc(Cl)cc(Cl)c1,23,-11,-27,-14,2
Cc1ccc(NC(=O)C2=C(c3ccccc3)S(=O)(=O)CCS2(=O)=O)cc1,2,28,16,0,1
CCOC(=O)c1c(C)[nH]c(C)c1S(=O)(=O)N1CCCC(C(=O)N2CCN(c3cc(C)ccc3C)CC2)C1 (configuration not stated),4,1,-5,-2,-1
CC(C)(C)c1cc(NC(=O)CSc2nnc(N)s2)n(-c2ccccc2)n1,3,0,-35*,4,0
CCc1ccc(C(=O)COC(=O)C(Cc2ccccc2)NC(=O)C2CCC(C)CC2)cc1 (configuration not stated),6,4,-31*,-6,2
O=C(Cn1c(=O)oc2ccccc21)Nc1ccc2c(c1)OCCO2,3,11,-7,-2,0
SMILES,D1 agonist,TRHR PAM,D1 antag,D1 PAM,TRHR ag
COc1ccc(C)cc1NC(=O)CSc1nc(=O)[nH]c2c1CCCC2,31*,4,.,-2,0
COc1ccc(Cn2c(N)c(C#N)c3nc4ccccc4nc32)cc1,13,-3,0,-1,0
CCc1ccc(NC(=O)c2sc3nc(C)nc(N4CCN(c5ccccn5)CC4)c3c2C)cc1,2,3,-84*,-12,1
CCOc1ccc(S(=O)(=O)N2CCN(C)CC2)c(C)c1C,2,1,-50*,-4,0
CC(=O)OCc1c(C(F)(F)F)nn(C)c1Oc1ccccc1,-1,6,-14,-2,1
CC1=C(C(=O)OCc2ccccc2)C(c2ccc(Cl)cc2Cl)NC(=O)N1CCCCCC(=O)O (configuration not stated),-2,-1,-27,-4,-1
CCN(CCCNC(=O)c1cc(Nc2ccccc2OC)nc2ccccc12)c1cccc(C)c1,1,-3,-35*,-3,2
CC(Oc1ccc(Cl)cc1Cl)C(=O)NCCN1CCOCC1 (configuration not stated),4,0,16,-8,-1
COc1ccc(OC)c(NC(=O)N2CCC(N3CCN(Cc4ccc(F)cc4)C(=O)C3=O)CC2)c1,-2,-3,-2,-1,1
O=c1c2cc(NC(=S)NCCCN3CCC(Cc4ccccc4)CC3)ccc2nc2n1CCCCC2,46*,13,-41*,-9,3
Cc1cc2c(s1)c1cnn(Cc3ccc(F)c(F)c3F)c(=O)c1n2C,1,2,5,10,-1
O=C(NCCCN1CCOCC1)c1ccc(CS(=O)(=O)Cc2ccccc2Cl)o1,2,-1,-45*,1,-1
CCCNC(=O)c1nc(C)n(-c2cc(Cl)cc(Cl)c2)n1,1,0,7,5,-1
Cc1ccc2cc(CCNS(=O)(=O)c3ccc(Cl)cc3)c(=O)[nH]c2c1C,-2,-6,-37*,-6,0
CCOc1ccccc1NC(=O)Cc1csc(COc2cccc(C)c2)n1,68*,-5,1,1,3
COc1ccc(N(C)S(=O)(=O)c2cccc(C(=O)Nc3ccc(OC)nc3)c2)cc1,8,-3,-8,-1,0
Cc1ccc2[nH]c(-c3ccccc3)cc(=O)c2c1,-1,-2,-18,-5,0
CCCN1C2CCCC1CC(NC(=O)c1ccc(C(C)(C)C)cc1)C2 (configuration not stated),8,8,10,4,0
O=C(NCCc1ccccc1)C(=O)NCC1OCCCN1S(=O)(=O)c1cc(F)ccc1F (configuration not stated),2,0,-15,1,1
CCOc1ccccc1NC(=O)N1CC(C)Oc2ccc(Cl)cc21 (configuration not stated),2,20,-29,-5,1
CCC(C)NC(=O)Cn1c(=O)n(Cc2ccc(C(=O)NCc3ccc(C)cc3)cc2)c(=O)c2ccccc21 (configuration not stated),8,-1,4,-2,0
COc1ccccc1NC(=O)CNC(=O)Cn1c(C)cc2ccccc2c1=O,-4,23,-65*,-5,0
COCCNC(=O)CCCn1c(SCC(=O)Nc2ccc(F)cc2)nc2c(sc3ccccc32)c1=O,5,-7,8,1,0
Cc1ccc(S(=O)(=O)N2CCCC2)cc1C(=O)Nc1ccc(-n2cnnn2)cc1,5,-1,-31*,-10,0
